We go through 68 molecules from the supplement of paper PMC10670038.

SMILES strings stand for the structures. Counter-ions that a name gives are not always drawn. ± gives the standard deviation of the averaged measurements. The full ranking holds about 2,000 compounds; the median of “relative cell viability vs DMSO, compound + 0.2 uM CuET” is about 1, and the lowest 2% start at about 0.25. The entries come from a sample that favours the lowest values as a whole.

This test concerns TE10. Put plainly: relative cell viability vs DMSO, compound + 0.2 uM CuET (fraction); TE10 is an esophageal squamous carcinoma line; higher = less cytotoxic. Particulars: 2 µM; co-treatment: CuET (bis(diethyldithiocarbamate)copper) 0.2 uM; 48 h. The protocol: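 TE10 ESCC cells (1,000/well, 384-well plates) were treated with Selleck bioactive library compounds at 2 uM combined with 0.2 uM CuET (copper diethyldithiocarbamate) for 48 h. Viability was read by CellTiter-Glo and expressed relative to DMSO wells. Two technical replicates (A, B).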
As for `Cc1c(-c2ccnn2C)cc(C(=O)NCc2ccc(S(C)(=O)=O)cn2)c(=O)n1-c1cccc(C(F)(F)F)c1` [Alvelestat (AZD9668)], the relative cell viability was 0.993 ± 0.044.
The same measure for `CC(C)(C)c1cnc(CSc2cnc(NC(=O)C3CCNCC3)s2)o1`: 0.963 ± 0.093; for `COc1c2ccoc2cc2oc(=O)ccc12` [Bergapten]: 1.12 ± 0.038; for `CCC(=O)O[C@]1(C(=O)SCF)[C@H](C)C[C@H]2[C@@H]3C[C@H](F)C4=CC(=O)C=C[C@]4(C)[C@@]3(F)[C@@H](O)C[C@@]21C` [Fluticasone propionate]: 1.02 ± 0.043.
The same measure for `Oc1c(Br)cc(Br)c2cccnc12` [Broxyquinoline]: 0.689 ± 0.033; for `O=S(=O)(O)c1cc(O)ccc1O` [Ethamsylate]: 1.08 ± 0.096.
The same measure for `C=CCc1ccc(O)c(-c2cc(CC=C)ccc2O)c1` [Magnolol]: 1.02 ± 0.057.
With `O=S(=O)(O)CCS` [Mesna], the relative cell viability is 1.08 ± 0.024.
The same measure for `CN1CCN(Cc2ccc(NC(=O)Cc3ccc(Oc4cc(NC(=O)C5CC5)ncn4)cc3)cc2C(F)(F)F)CC1`: 0.9884 ± 0.0017; for `CCS(=O)(=O)Nc1ccc2[nH]c(O)c(C(=Nc3ccc(CN4CCCCC4)cc3)c3ccccc3)c2c1` [Hesperadin]: 0.5395 ± 0.0028.
The same measure for `CCOC(=O)C1=C(N)Oc2ccc(Cl)cc2C1C(C#N)C(=O)OCC` (stereo not drawn): 0.663 ± 0.023; for `CN[C@@H](C)C(=O)N[C@H](C(=O)N1CCC[C@H]1C(=O)N[C@H](C(=O)NCCCCCCNC(=O)[C@@H](NC(=O)[C@@H]1CCCN1C(=O)[C@@H](NC(=O)[C@H](C)NC)C1CCCCC1)C(c1ccccc1)c1ccccc1)C(c1ccccc1)c1ccccc1)C1CCCCC1`: 0.437 ± 0.011; for `CC(C)(C)c1[nH]cnc1/C=c1\[nH]c(=O)/c(=C/c2ccccc2)[nH]c1=O` [Plinabulin (NPI-2358)]: 0.753 ± 0.058.
The result for `NCC(=O)Nc1ccc(-n2nc(C(F)(F)F)cc2-c2ccc3c(ccc4ccccc43)c2)cc1` reads 0.649 ± 0.017; that for `COCCOc1nc(-c2ccc(Cl)c(Cl)c2)n(-c2ccc(NC(=O)CCl)cc2)n1` [MI-2 (MALT1 inhibitor)], 0.115 ± 0.0096; that for `COc1nc(-c2ccc3c(c2)OCO3)n(-c2ccc(NC(=O)CSc3ccccc3)cc2)n1` [SecinH3], 1.25 ± 0.17.
`CN(C)c1cc(NC(=O)CNC(C)(C)C)c(O)c2c1CC1CC3C(N(C)C)C(=O)C(C(N)=O)=C(O)C3(O)C(=O)C1=C2O` (stereo not drawn) [Tigecycline]: the relative cell viability is 0.994 ± 0.068.
The result for `O=Nc1c(-c2c(O)[nH]c3cc(Br)ccc23)[nH]c2ccccc12` reads 1.083 ± 0.0023; that for `C[N+]1(C)[C@@H]2C[C@@H](OC(=O)C(O)(c3cccs3)c3cccs3)C[C@H]1[C@@H]1O[C@@H]12` [Tiotropium Bromide hydrate], 0.962 ± 0.027.
The same measure for `C=C1CC2(O)OC3(CC2C(C)C)C(C)CCC13` (stereo not drawn) [Curcumol]: 0.838 ± 0.028; for `CC(=O)Nc1ccc(C(=O)Nc2ccccc2N)cc1` [CI994 (Tacedinaline)]: 1.23 ± 0.26; for `CCCCN(Cc1ccc(C(=O)NO)cc1)C(=O)Nc1ccccc1` [Nexturastat A]: 0.837 ± 0.056.
The same measure for `CC(C)[C@H](C(=O)Nc1ccc(C(=O)NO)cc1)c1ccccc1`: 0.178 ± 0.0071; for `Cc1c(C(=O)NN2CCCCC2)nn(-c2ccc(Cl)cc2Cl)c1-c1ccc(Cl)cc1` [Rimonabant]: 0.716 ± 0.15.
Turning to `NC1=N[C@@]2(c3cc(NC(=O)c4ccc(F)cn4)ccc3F)COC[C@H]2CS1`, the relative cell viability came out at 0.948 ± 0.07.
The same measure for `O=C(O)C(Cc1ccccc1[N+](=O)[O-])=NNc1nc(-c2ccc(Cl)c(Cl)c2)cs1`: 1.04 ± 0.16.
Turning to `O=C(/C=C\n1cnc(-c2cc(C(F)(F)F)cc(C(F)(F)F)c2)n1)NNc1cnccn1`, the relative cell viability was 0.29 ± 0.015.
The result for `COc1cc(-c2ncn(/C=C\C(=O)OC(C)C)n2)cc(C(F)(F)F)c1` reads 0.25 ± 0.0078.
With `O=C(/C=C/n1cnc(-c2cc(C(F)(F)F)cc(C(F)(F)F)c2)n1)N1CC(F)(F)C1`, the relative cell viability was 0.355 ± 0.025.
The result for `C=CS(=O)(=O)NC1CCN(C(=O)CNc2cc(I)c(Cl)cc2OC)CC1` [K-Ras(G12C) inhibitor 9] reads 0.699 ± 0.08; that for `O=C(NOCC1CC1)c1ccc(F)c(F)c1Nc1ccc(I)cc1Cl`, 0.64 ± 0.17.
The result for `Cc1cccc(-c2[nH]ncc2-c2ccc3ncccc3n2)n1` reads 1.04 ± 0.0027.
With `CC(C)(C)OC(=O)Nc1ccc(-c2cc(C(=O)NCCCCCCC(=O)NO)no2)cc1`, the relative cell viability turned out to be 0.244 ± 0.003.
`O=C(CCCCCCNC(=O)c1cnc(N(c2ccccc2)c2ccccc2)nc1)NO` [Rocilinostat (ACY-1215)]: the relative cell viability came out at 0.8907 ± 0.0072.
In the case of `CN(C)c1ccc(C(=O)NCCCCCCC(=O)NO)cc1`, the relative cell viability stood at 0.322 ± 0.042.
The result for `C[C@@H]1COC(Nc2ccc3ncnc(Nc4ccc(OCc5nccs5)c(Cl)c4)c3c2)=N1` [Varlitinib] reads 1.04 ± 0.086.
The result for `S=C=Nc1cccc(NC(=S)NCCCCNC(=S)Nc2cccc(N=C=S)c2)c1` reads 1.2 ± 0.15; that for `C=CC(=O)Nc1cccc(Sc2nc(Nc3ccc(N4CCN(C)CC4)cc3)ncc2Cl)c1`, 0.846 ± 0.02.
For the molecule `CCn1c(=O)c(-c2ccc(-c3cncs3)cc2Cl)cc2cnc(Nc3ccc(N4CCN(C)CC4)cc3)nc21`, the relative cell viability amounted to 0.183 ± 0.025.
The result for `C=CCn1c(=O)c2cnc(Nc3ccc(N4CCN(C)CC4)cc3)nc2n1-c1cccc(C(C)(C)O)n1` reads 0.559 ± 0.038; that for `COc1cc2ncnc(Oc3cccc(NC(=O)Nc4cc(C(C)(C)C(F)(F)F)on4)c3)c2cc1OC`, 1.1 ± 0.061.
As to `COc1cc(OC)c(NC(=O)Nc2cc(C)on2)cc1Cl`, the relative cell viability turned out to be 1.1 ± 0.05.
As to `CCN1C(=CC(C)=O)Sc2ccc(OC)cc21`, the relative cell viability worked out at 1.11 ± 0.11.
The same measure for `CC(CCC(=O)NCCS(=O)(=O)O)C1CCC2C3C(O)CC4CC(O)CCC4(C)C3CCC12C` (stereo not drawn) [Sodium Tauroursodeoxycholate (TUDC)]: 1.24 ± 0.12.
The same measure for `O=C1C(Cl)=C(N2CCOCC2)C(=O)N1c1ccc(Cl)c(Cl)c1`: 1.17 ± 0.026.
The same measure for `COc1ccc(/C=C/C(=O)C2(C(=O)/C=C/c3ccc(OC)c(OC)c3)CCCCC2)cc1OC`: 0.238 ± 0.01; for `COc1cc(/C=C/C(=O)O)ccc1O` [Ferulic Acid]: 1.21 ± 0.12.
On to `COc1cc(/C=C/C(=O)CC(=O)/C=C/c2ccc(O)c(OC)c2)ccc1O` [Curcumin], for which the relative cell viability stood at 0.656 ± 0.023.
The result for `O=C1c2c(O)cccc2C([C@@H]2O[C@H](CO)[C@@H](O)[C@H](O)[C@H]2O)c2cc(CO)cc(O)c21` (stereo partly drawn) [Aloin] reads 1.1 ± 0.12.
The same measure for `N#Cc1ccc(COC[C@H]2O[C@@H](n3c(NCc4ccc(Cl)c(Cl)c4)nc4c(N)ncnc43)[C@H](O)[C@@H]2O)cc1`: 0.939 ± 0.0025; for `CCOc1ccccc1OC(c1ccccc1)C1CNCCO1` (stereo not drawn) [Reboxetine mesylate]: 1.2 ± 0.37; for `c1ccc(Cn2c(-c3ccc(OCC(C4CCNCC4)n4c(-c5ccccc5)nc5ccccc54)cc3)nc3ccccc32)cc1` (stereo not drawn) [Deltarasin]: 0.9797 ± 0.0069.
As to `CC1(C)C=C(CN2C/C(=C\c3ccc(F)cc3)C(=O)/C(=C/c3ccc(F)cc3)C2)C(C)(C)N1O`, the relative cell viability amounted to 0.216 ± 0.0066.
The result for `CC(C)(C)Cn1c(N)nc2ccc(-c3[nH]c(C(C)(C)C)nc3-c3ccc(F)cc3)nc21` reads 1.34 ± 0.083; that for `CCOC(=O)C1=C(C)NC(C)=C(C(=O)OCC)C1c1ccccc1/C=C/C(=O)OC(C)(C)C` [Lacidipine], 0.785 ± 0.011; that for `COc1ccc(COc2ccc(Cc3cnc(N)nc3N)cc2OC)cc1`, 1.024 ± 0.0044.
The same measure for `Cn1c(=O)cc(N2CCC[C@@H](N)C2)n(Cc2cc(F)ccc2C#N)c1=O` [Trelagliptin]: 1.17 ± 0.22.
On to `CC(C=CC(=O)NO)=CC(C)C(=O)c1ccc(N(C)C)cc1` (stereo not drawn) [Trichostatin A (TSA)], for which the relative cell viability amounted to 0.177 ± 0.0076.
The result for `CN(C(Cc1ccc(OS(=O)(=O)c2cccc3cnccc23)cc1)C(=O)N1CCN(c2ccccc2)CC1)S(=O)(=O)c1cccc2cnccc12` (stereo not drawn) reads 0.992 ± 0.046; that for `CC(NC(=O)C(O)c1cc(F)cc(F)c1)C(=O)NC1C(=O)N(C)c2ccccc2-c2ccccc21` (stereo not drawn), 1.07 ± 0.058.
The same measure for `CC(C)OC(=O)C1=CN(C(=O)c2ccc(F)c(F)c2)CC(C)(C)c2c1[nH]c1ccccc21`: 1.13 ± 0.041.
The same measure for `O=C(NNc1ccccc1)c1ccncc1`: 1.06 ± 0.18; for `NNC(=O)c1ccncc1` [Isoniazid]: 1.1 ± 0.14.
Regarding `O=C(/C=C/c1ccc2ccccc2n1)c1ccncc1`, the relative cell viability came to 0.186 ± 0.037.
The result for `Cn1c(=O)cc(N2CCC[C@@H](N)C2)n(Cc2ccccc2C#N)c1=O` [Alogliptin] reads 1.1 ± 0.21.
The same measure for `NCc1c[nH]c(=S)n1[C@@H]1CCc2c(F)cc(F)cc2C1` [(R)-Nepicastat HCl]: 1.121 ± 0.0038; for `CN(C)CCSSCCNC(=O)C1CCN(C(=O)CSc2ccc(Cl)cc2)CC1`: 1.05 ± 0.11.
In the case of `Cc1cc(N2CCOCC2)cc2[nH]c(-c3c(NCC(O)c4cccc(Cl)c4)cc[nH]c3=O)nc12` (stereo not drawn), the relative cell viability was 0.799 ± 0.15.
